Inconclusive results are not listed. Calls of active or inactive are those of the source.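 Rule for the calls, unless noted: active = normalized viability below 100% at a tested concentration; inactive = the rest.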
How the values were obtained:
[1] = growth inhibition of DIPG glioma cells, dose response, cell-based, JHH-DIPG-1, MIPE4.0, CellTiter-Glo, qHTS (AID 1347062; cut-off not given, nearly all actives have AC50 up to about 27 µM;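 for AC50: cells exposed to compound for two days before readout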); conditions: JHH-DIPG-1 viability, CellTiter-Glo ATP luminescence
[2] = growth inhibition of DIPG glioma cells, dose response, cell-based, SU-DIPG-IV, MIPE4.0, CellTiter-Glo, qHTS (AID 1347063; cut-off not given, nearly all actives have AC50 up to about 30 µM;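 note: compound exposure lasted 48 hours before the viability readout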); conditions: SU-DIPG-IV viability, CellTiter-Glo ATP luminescence
[3] = viability loss in pontine glioma line – cell-based, SU-DIPG-XXV, MIPE5.0, CellTiter-Glo, qHTS, dose response (AID 1347065; cut-off not given, nearly all actives have AC50 up to about 26 µM;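 note: cells exposed to compound for 48 hours before ATP readout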); conditions: CellTiter-Glo ATP luminescence
[4] = SU-DIPG-VI glioma cell viability, MIPE4.0 library, CellTiter-Glo luminescence, qHTS (AID 1347066; cut-off not given, nearly all actives have AC50 up to about 30 µM;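 note: cells exposed to compound for 48 hours before readout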); conditions: CellTiter-Glo ATP luminescence
[5] = JHH-DIPG-1 glioma cell viability, MIPE5.0 library, CellTiter-Glo luminescence, qHTS (AID 1347067; cut-off not given, nearly all actives have AC50 up to about 26 µM;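 note: cells exposed to compound for 48 hours before readout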); conditions: JHH-DIPG-1 glioma viability, CellTiter-Glo ATP luminescence
[6] = SU-DIPG-XXV glioma cell viability, MIPE5.0 library, qHTS (AID 1347068; cut-off not given, nearly all actives have IC50 up to about 30 µM;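 for IC50: cells exposed to compound for 48 hours before viability readout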)
[7] = sensitizers of A549 cells to miR-34 induction, primary screen, imaging, A549 dox-inducible miR-34, nuclei and caspase counts (AID 1347080;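 active = compounds whose cell count with miR-34 switched on is under 0.7 times the count with it off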); conditions: A549 miR-34 inducible, Hoechst nuclei count, 48 h
[8] = modifiers of HSF1 nuclear foci, imaging, Selleck Cancer Library (AID 1347162; in the data active = plate-normalised HSF1 focus index below about 0.46); conditions: human cells, at 10 µM; SSMD: measured here: HSF1 foci SSMD mean; cell count: measured here: cell number; plate-normalised HSF1 focus index: stronger effect = lower value
[9] = survival rescue of mitochondrial mutant cells in low glucose, primary screen, MELAS cybrids, Rieske KO mouse fibroblasts, CellTiter-Glo (AID 1508586;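 active = mean z-score across replicates of 1.96 or higher in either the MELAS or the Rieske mutant cell line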;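 note: z relative to plate mean and SD of compound and empty wells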)
[10] = ovarian cancer cell viability with rucaparib, profiling panel, oncology-focused library, rucaparib conditional (AID 1508598); conditions: patient-derived ovarian cancer cells, CellTiter-Glo viability, 144 h, stronger effect = lower value
[11] = LFS_MB_P medulloblastoma growth inhibition, cell-based, chromothripsis tumors, cisplatin or BGB combos (AID 1671449; in the data active = inhibition above about 80%;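 note: cells exposed for 96 hours; 0% = vehicle DMSO and 100% = killing by high DMSO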); conditions: LFS_MB_P medulloblastoma cells
[12] = HDN33 neuroblastoma growth inhibition, cell-based, chromothripsis tumors, cisplatin or BGB combos (AID 1671450; in the data active = inhibition above about 80%;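 note: cells exposed to compound for four days; 0% = vehicle DMSO and 100% = cell killing by high DMSO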); conditions: HDN33 neuroblastoma cells, stronger effect = higher value
[13] = ICB984 medulloblastoma cell growth inhibition, synergistic combos for chromothripsis tumors, cisplatin or BGB combos (AID 1671451; call rule not given here;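 note: cells exposed for 96 hours before readout; 0% = vehicle DMSO and 100% = killing by high DMSO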); conditions: ICB984 medulloblastoma cells, drug combinations, stronger effect = higher value
[14] = LFS_MB_1R medulloblastoma cell growth inhibition, synergistic combos for chromothripsis tumors, cisplatin or BGB combos (AID 1671452; in the data active = inhibition above about 80%;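 note: cells exposed for 96 hours before readout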); conditions: LFS_MB_1R medulloblastoma cells, stronger effect = higher value
[15] = HTB85 osteosarcoma cell growth inhibition, synergistic combos for chromothripsis tumors, BGB or cisplatin IC20 combos (AID 1671453; in the data active = inhibition above about 80%;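 note: cells exposed for 96 hours before readout; 0% = vehicle DMSO and 100% = high DMSO killing control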); conditions: HTB85 osteosarcoma cells, drug combinations, stronger effect = higher value
[16] = MDA-MB-436 breast carcinoma cell growth inhibition, synergistic combos for chromothripsis tumors, BGB or cisplatin combos (AID 1671458; call rule not given here;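 note: cells exposed for 96 hours; 0% = vehicle DMSO and 100% = killing by high DMSO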); conditions: MDA-MB-436 breast carcinoma growth inhibition, drug combinations, stronger effect = higher value
[17] = growth inhibition of BT084 medulloblastoma cells, cell-based, ICGC_MB145, cisplatin and BGB IC40 combos (AID 1671461; in the data active = inhibition above about 80%;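 note: cells exposed to drugs for 96 hours; 0% = vehicle DMSO and 100% = high DMSO full killing control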); conditions: drug combinations, stronger effect = higher value
[18] = growth inhibition of RCMB18 medulloblastoma cells, cell-based, cisplatin and BGB IC40 combos (AID 1671462; in the data active = inhibition above about 80%;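 note: cells exposed to compound for four days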); conditions: stronger effect = higher value
[19] = growth inhibition of CRL1545 osteosarcoma cells, cell-based, cisplatin and BGB IC20 combos (AID 1671464; in the data active = inhibition above about 80%;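 note: cells exposed to compound for 96 hours before readout; 0% = vehicle DMSO and 100% = high DMSO killing control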); conditions: stronger effect = higher value
[20] = stronger effect = lower value, cell number ratio, induced over uninduced
[21] = measured here: relative caspase fold change +Dox/-Dox
[22] = measured here: total cells with miR-34 induction, stronger effect = lower value
[23] = measured here: total cells without miR-34 induction
[24] = measured here: combination with BGB IC40, at 0.05 µM
[25] = measured here: with BGB IC20 combination, at 0.5 µM
[26] = measured here: with cisplatin IC20 combination, at 0.5 µM
[27] = measured here: combination with cisplatin, at 0.5 µM

Cc1cccc(-c2nn(C(=S)Nc3ccccc3)cc2-c2ccnc3ccccc23)n1
outcome [1]: inactive | outcome [2]: inactive | outcome [3]: inactive | outcome [4]: inactive | outcome [5]: inactive | outcome [6]: inactive

CC1(O)CC(c2nc(-c3ccc4ccc(-c5ccccc5)nc4c3)c3c(N)nccn23)C1 (stereo not given)
AC50 [1]: 1480 nM (active) | AC50 [2]: 14.8 µM (active) | AC50 [3]: 0.332 µM (active) | AC50 [4]: 332 nM (active) | AC50 [5]: 11.8 µM (active) | outcome [6]: inactive | fold change [7, 20]: 1.03 (inactive) | fold change [7, 21]: 0.898 | cell count [7, 22]: 2240 | cell count [7, 23]: 2180 | SSMD [8]: 1.94 | cell count [8]: 6580 | plate-normalised HSF1 focus index [8]: 1.1 (inactive) | z-score ([9]; MELAS cybrid survival, CellTiter-Glo 48 h, stronger effect = higher value): -0.422 (inactive) | z-score ([9]; Rieske KO mouse fibroblast survival, CellTiter-Glo 72 h): 0.283 | viability ([10]; at 0.000305 µM, OCI-C5x cells, with rucaparib 10 µM, 100% = cells with rucaparib alone): 114% (inactive) | viability ([10]; at 0.000305 µM, OCI-C5x cells, without rucaparib): 139% (inactive) | viability ([10]; at 0.000305 µM, OCI-P5x cells, with rucaparib 20 µM, 100% = cells with rucaparib alone): 109% (inactive) | viability ([10]; at 0.000305 µM, OCI-P5x cells, without rucaparib): 106% (inactive) | viability ([10]; at 0.00122 µM, OCI-C5x cells, with rucaparib 10 µM, 100% = cells with rucaparib alone): 121% (inactive) | viability ([10]; at 0.00122 µM, OCI-C5x cells, without rucaparib): 130% (inactive) | viability ([10]; at 0.00122 µM, OCI-P5x cells, with rucaparib 20 µM, 100% = cells with rucaparib alone): 104% (inactive) | viability ([10]; at 0.00122 µM, OCI-P5x cells, without rucaparib): 104% (inactive) | viability ([10]; at 0.00488 µM, OCI-C5x cells, with rucaparib 10 µM, 100% = cells with rucaparib alone): 111% (inactive) | viability ([10]; at 0.00488 µM, OCI-C5x cells, without rucaparib): 124% (inactive) | viability ([10]; at 0.00488 µM, OCI-P5x cells, with rucaparib 20 µM, 100% = cells with rucaparib alone): 99.9% (active) | viability ([10]; at 0.00488 µM, OCI-P5x cells, without rucaparib): 105% (inactive) | viability ([10]; at 0.0195 µM, OCI-C5x cells, with rucaparib 10 µM, 100% = cells with rucaparib alone): 115% (inactive) | viability ([10]; at 0.0195 µM, OCI-C5x cells, without rucaparib): 127% (inactive) | viability ([10]; at 0.0195 µM, OCI-P5x cells, with rucaparib 20 µM, 100% = cells with rucaparib alone): 104% (inactive) | viability ([10]; at 0.0195 µM, OCI-P5x cells, without rucaparib): 106% (inactive) | viability ([10]; at 0.0781 µM, OCI-C5x cells, with rucaparib 10 µM, 100% = cells with rucaparib alone): 114% (inactive) | viability ([10]; at 0.0781 µM, OCI-C5x cells, without rucaparib): 133% (inactive) | viability ([10]; at 0.0781 µM, OCI-P5x cells, with rucaparib 20 µM, 100% = cells with rucaparib alone): 101% (inactive) | viability ([10]; at 0.0781 µM, OCI-P5x cells, without rucaparib): 113% (inactive) | viability ([10]; at 0.313 µM, OCI-C5x cells, with rucaparib 10 µM, 100% = cells with rucaparib alone): 133% (inactive) | viability ([10]; at 0.313 µM, OCI-C5x cells, without rucaparib): 57.9% (active) | viability ([10]; at 0.313 µM, OCI-P5x cells, with rucaparib 20 µM, 100% = cells with rucaparib alone): 88.6% (active) | viability ([10]; at 0.313 µM, OCI-P5x cells, without rucaparib): 96% (active) | viability ([10]; at 1.25 µM, OCI-C5x cells, with rucaparib 10 µM, 100% = cells with rucaparib alone): 145% (inactive) | viability ([10]; at 1.25 µM, OCI-C5x cells, without rucaparib): 134% (inactive) | viability ([10]; at 1.25 µM, OCI-P5x cells, with rucaparib 20 µM, 100% = cells with rucaparib alone): 41.3% (active) | viability ([10]; at 1.25 µM, OCI-P5x cells, without rucaparib): 66.2% (active) | viability ([10]; at 5 µM, OCI-C5x cells, with rucaparib 10 µM, 100% = cells with rucaparib alone): 168% (inactive) | viability ([10]; at 5 µM, OCI-C5x cells, without rucaparib): 153% (inactive) | viability ([10]; at 5 µM, OCI-P5x cells, with rucaparib 20 µM, 100% = cells with rucaparib alone): 7.72% (active) | viability ([10]; at 5 µM, OCI-P5x cells, without rucaparib): 32.8% (active)

Nc1nc(OCc2ccccc2)c2[nH]cnc2n1
outcome [1]: inactive | outcome [2]: inactive | outcome [3]: inactive | outcome [4]: inactive | outcome [5]: inactive | outcome [6]: inactive | fold change [7, 20]: 0.895 (inactive) | fold change [7, 21]: 1.25 | cell count [7, 22]: 8910 | cell count [7, 23]: 9960

CO[C@H]1/C=C/O[C@@]2(C)Oc3c(C)c(O)c4c(O)c(c(/C=N\N5CCN(C6CCCC6)CC5)c(O)c4c3C2=O)NC(=O)/C(C)=C\C=C\[C@H](C)[C@H](O)[C@@H](C)[C@@H](O)[C@@H](C)[C@H](OC(C)=O)[C@@H]1C
AC50 [1]: 105 nM (active) | AC50 [2]: 0.0935 µM (active) | AC50 [3]: 26.3 µM (active) | IC50 [6]: 20.9 µM (active) | inhibition ([11]; at 0.5 µM, stronger effect = higher value): 5.09% (inactive) | inhibition ([11]; measured here: combination with BGB IC20, at 0.005 µM): -7.42% | inhibition ([11]; measured here: combination with BGB IC40, at 0.005 µM): -15% | inhibition [11, 24]: -18.2% | inhibition ([11]; measured here: combination with cisplatin, at 0.5 µM, stronger effect = higher value): -6.85% | inhibition ([11]; measured here: combination with cisplatin, at 5 µM, stronger effect = higher value): 15% | inhibition ([12]; BGB combo, at 5 µM): 85.6% | inhibition ([12]; at 0.5 µM): -11.9% (inactive) | inhibition ([12]; cisplatin combo, at 5 µM): 6.46% | inhibition [12, 25]: -21.1% | inhibition [12, 26]: -18.8% | inhibition ([12]; single agent, at 5 µM): -3.56% | inhibition ([13]; BGB IC20 combo, at 0.005 µM): -21.8% | inhibition ([13]; BGB IC40 combo, at 0.005 µM): -25.4% | inhibition ([13]; BGB IC40 combo, at 0.05 µM): -16.4% | inhibition ([13]; at 0.5 µM): -17.3% (inactive) | inhibition ([13]; cisplatin combo, at 0.05 µM): -19.6% | inhibition ([13]; cisplatin combo, at 0.5 µM): -17.5% | inhibition ([13]; cisplatin combo, at 5 µM): -18.6% | inhibition ([13]; measured here: 5 uM single agent, at 5 µM): -17.8% | inhibition ([14]; at 0.5 µM): -26.5% (inactive) | inhibition [14, 24]: 5.18% | inhibition [14, 27]: -21.5% | inhibition ([14]; measured here: combination with cisplatin, at 5 µM): -13.2% | inhibition ([15]; at 0.5 µM): 16% (inactive) | inhibition ([15]; measured here: with BGB IC20, at 0.5 µM): 12.6% | inhibition ([15]; measured here: with BGB IC20, at 5 µM): 76.7% | inhibition ([15]; measured here: with cisplatin IC20, at 0.5 µM): 35.8% | inhibition ([15]; measured here: with cisplatin IC20, at 5 µM): 10.4% | inhibition ([15]; single agent, at 5 µM): 35.1% | inhibition ([16]; at 0.5 µM): -19% (inactive) | inhibition ([16]; measured here: BGB combination, at 0.5 µM): -15.7% | inhibition ([16]; measured here: BGB combination, at 5 µM): -5.36% | inhibition ([16]; measured here: cisplatin combination, at 0.5 µM): -40.9% | inhibition ([16]; measured here: cisplatin combination, at 5 µM): -22% | inhibition ([17]; at 0.5 µM): -28.3% (inactive) | inhibition ([17]; cisplatin combination, at 0.5 µM): -31.9% | inhibition ([17]; cisplatin combination, at 5 µM): -20.9% | inhibition ([17]; measured here: BGB IC40 combination 0.05 uM, at 0.05 µM): -25.7% | inhibition ([17]; single agent, at 5 µM): -12.9% | inhibition ([18]; at 0.5 µM): -14.8% (inactive) | inhibition ([18]; cisplatin combo, at 5 µM): 15% | inhibition ([18]; measured here: BGB IC40 combination, at 0.05 µM): -18.7% | inhibition [18, 27]: -14.5% | inhibition ([18]; single agent, at 5 µM): 27.7% | inhibition ([19]; at 0.5 µM): 4.23% (inactive) | inhibition [19, 25]: 23.5% | inhibition [19, 26]: -7.81% | inhibition ([19]; single agent, at 0.05 µM): 8.47% | inhibition ([19]; single agent, at 5 µM): 73.2%

Cn1cc(-c2[nH]c3cc(NC(=O)[C@H](N)C4CCCCC4)cc4c3c2C=NNC4=O)cn1
AC50 [1]: 418 nM (active) | AC50 [2]: 1.18 µM (active) | AC50 [3]: 1.18 µM (active) | AC50 [5]: 16.6 µM (active) | IC50 [6]: 4.68 µM (active) | SSMD [8]: -1.12 | cell count [8]: 6990 | plate-normalised HSF1 focus index [8]: 0.932 (inactive)

— PubChem BioAssay
